Compound activity as filed in PubChem BioAssay.
G9a inh – inhibitors of human histone lysine methyltransferase G9a | Q96KQ7 | G9a H3K9 monomethylation, AlphaScreen, 2 h | Potency, µM (doses to about 102 µM), usual class: inhibitors | 8.8% of 350,000 active; note: nearly all actives have a fitted effect of over 75% in size
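Enzyme 20 nM + cpd, 15 min RT; add b-H3K9 pep 500 nM / SAM 20 uM; 2 h RT; anti-H3K9me1 Ab 0.5 ug/mL + SA donor / anti-rabbit acceptor beads 20 ug/mL each, 10 min; AlphaScreen read.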
Sfp PPTase inh – inhibitors of Bacillus subtilis Sfp phosphopantetheinyl transferase. 3.5% of 310,000 active. Q9F4F7. Biochemical Sfp PPTase activity, qHTS. Potency, µM, most hits filed as inhibitors;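 note: the enzyme is Sfp with the accession as filed and its product quenches rhodamine fluorescence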
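Step 1, compound plus 15 nM Sfp-PPTase, 15 min, room temperature. Step 2, add rhodamine-CoA (5 uM) and BHQ-2-YbbR (12.5 uM). Step 3, read 525/598 nm fluorescence at 0 and 30 min.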
CCT chaperon mod – cytosolic chaperonin activity modulation | purified chaperonin ATPase assay, HTRF ADP detection, 30 min | 0.3% of 360,000 active | activity change, % (no concentration beside the values), hits read low; in the data active = activity change below about -30%
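We incubate TRiC, 40 or 20 nM final, with library compounds at 76 uM and 10 uM ATP for 30 min at 37 °C. ADP formed is detected with Transcreener HTRF reagents after 30 min at room temperature.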
PLK1 PBD block – PLK1 (human) polo-box domain binding inhibition; P53350; Plk1 PBD binding of FITC phosphopeptide, fluorescence polarization; Potency, µM, most hits filed as inhibitors; 2.8% of 360,000 active; AID 720504; note: series mostly up to about 57 µM; nearly all actives have a fitted effect of over 65% in size
Target sequence (P53350 whole entry, looked up, the tested form may be a part): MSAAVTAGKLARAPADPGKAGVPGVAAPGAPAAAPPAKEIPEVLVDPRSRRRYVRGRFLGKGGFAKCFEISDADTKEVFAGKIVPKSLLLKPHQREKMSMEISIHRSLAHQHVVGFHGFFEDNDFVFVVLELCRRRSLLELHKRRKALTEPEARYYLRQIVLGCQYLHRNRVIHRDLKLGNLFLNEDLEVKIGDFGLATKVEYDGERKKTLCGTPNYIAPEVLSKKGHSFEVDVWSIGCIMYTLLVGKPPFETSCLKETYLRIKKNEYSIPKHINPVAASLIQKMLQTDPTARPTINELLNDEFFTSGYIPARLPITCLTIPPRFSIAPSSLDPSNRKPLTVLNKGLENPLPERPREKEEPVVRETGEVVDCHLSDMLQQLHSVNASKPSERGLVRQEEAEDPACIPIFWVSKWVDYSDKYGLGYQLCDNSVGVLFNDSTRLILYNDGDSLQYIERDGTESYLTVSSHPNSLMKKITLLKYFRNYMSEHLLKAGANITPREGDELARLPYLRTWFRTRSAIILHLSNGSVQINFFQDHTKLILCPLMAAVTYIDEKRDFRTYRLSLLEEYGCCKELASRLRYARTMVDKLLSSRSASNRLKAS
VDR inh – vitamin D3 receptor (human) inhibition | VDR-SRC2-3 peptide fluorescence polarization, 2 h | Potency, µM, usual class: inhibitors | 0.93% of 400,000 active | P11473
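Fluorescence polarization assay of small-molecule disruption of VDR binding to coregulator peptide SRC2-3. Compounds and controls pin-transferred, then read after 2 h incubation at ambient room temperature.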
MmCpn inh – inhibitors of Methanococcus maripaludis chaperonin TRiC (MmCpn); Potency, µM (highest dose often 76.9 µM), actives largely listed as inhibitors; 0.031% of 330,000 active; AID 504842; purified Mm-Cpn ATPase, ADP Transcreener TR-FRET; note: nearly all actives have a fitted effect of over 80% in size
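ATP (10 uM final) was added to archaeal chaperonin (25 nM final) after 10 min exposure to test compound at 37°C; after 30 min further incubation, ADP was detected by competitive TR-FRET.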
Hits are given with their value; i = inactive; ? = inconclusive; nt = no result shown; [ ] = another dose, or the depositor's remark. Hits are enriched below; roughly 10% of the tested compounds scored in any of these assays. Unless noted, calls come from the whole dose curve; as a rule, active = well fitted curve in the direction sought with a large enough effect; inconclusive = small, poorly fitted or top-dose-only effect, or another doubt; inactive = no such curve, though single readings can be large; an effect the other way counts as inactive or inconclusive.

SMILES	G9a inh	Sfp PPTase inh	CCT chaperon mod	PLK1 PBD block	VDR inh	MmCpn inh
CCCCOc1cccc(C(=O)Nc2cc(NC(=O)c3ccco3)ccc2OC)c1	i	nt	nt	nt	i	nt
CCCCc1ccc(Nc2ncnc3c2cnn3-c2ccc(C)cc2)cc1	?	nt	nt	nt	i	nt
NNc1nc2ccc(F)cc2s1	?	i	i	i	?	i
Cc1cccc(C(c2sc3nc(-c4ccco4)nn3c2O)N2CCN(c3ccccc3)CC2)c1 (configuration not stated)	?	nt	nt	nt	i	nt
N=c1oc2ccc3ccccc3c2cc1C(N)=S	20µM	?	i	23.8µM	i	i
O=C(N/N=C/c1ccc[nH]1)c1cc2ccccc2cc1O	79.4µM	i	i	i	i	i
CCc1ccc(NC(=O)[C@H](NC(=O)[C@@H]2Cc3ccccc3CN2)c2ccccc2)cc1	nt	i	i	29.9µM	i	i
Cc1csc(NC(=O)c2cnc3ccccc3n2)n1	45µM	i	i	i	i	i
CCCCn1c(-c2ccc(OC)cc2)nc2c(=O)n(C)c(=O)[nH]c21	i	i	i	?	50µM	i
O=C(CN1C(=O)CCc2cc(S(=O)(=O)N3CCOCC3)ccc21)NCc1ccc(F)cc1	i	nt	nt	nt	i	nt
Cc1cc(C)nc(NNC(=O)NC2CCCCC2)n1	i	i	i	27µM	?	i
COc1cccc2[nH]c3c(N4CCN(Cc5ccc6c(c5)OCO6)CC4)ncnc3c12	45µM	i	nt	nt	nt	i
COc1ccccc1-c1c(C(F)(F)F)oc2cc(OC(=O)c3ccc([N+](=O)[O-])cc3)ccc2c1=O	25µM	i	i	i	i	i
COCCn1c(C)cc(C(=O)COc2cccnc2[N+](=O)[O-])c1C	?	i	i	i	i	i
Cc1ccc(C(=O)Nc2ccc(C(=O)OCc3cc(=O)n4c5c(sc4n3)CCCC5)cc2)cc1	i[12.7 µM]	nt	nt	nt	i	nt
COc1ccc(-c2nnc(SCC(=O)Oc3cccc(C)c3C)o2)cc1	i	nt	nt	nt	i	nt
Cc1ccc2nc(C)cc(Nc3ccc4c(c3)OCCO4)c2c1	45µM	?	i	i	i	i
S=c1[nH]cnc2sc(Nc3ccccc3)nc12	i	2.24µM	i	i	70.8µM	?
O=C(O)Cn1c(SCc2ccccc2)nc2ccccc21	i	i	i	i	i	i
Cc1ccc(C)c(-n2c(N)c(C#N)c3nc4ccccc4nc32)c1	i	nt	nt	nt	?	nt
Cc1cccc(-n2nc(C)c3c(C(=O)O)cc(-c4cccs4)nc32)c1	i	i	i	?	i	i
O=S1(=O)CC(O)C(N=Nc2c(O)n(Cc3ccccc3)c3ccccc23)C1 (configuration not stated)	39.8µM	i	i	13.4µM	?	i
O=[N+]([O-])c1ccccc1CN1CCN(Cc2ccccn2)CC1	4µM	50µM	i	17µM	i	i
Cn1c(C(=O)NCCN2CCOCC2)cc2c(=O)n(C)c3ccccc3c21	?	i	i	i	i	i
Cc1nn(-c2cccc(Cl)c2)c2nc(-c3ccco3)cc(C(=O)O)c12	10µM	28µM	i	i	i	i
SMILES	G9a inh	Sfp PPTase inh	CCT chaperon mod	PLK1 PBD block	VDR inh	MmCpn inh
CCOC(=O)CCN1C(=O)[C@H]2[C@H]3[C@H](O)[C@H](O)C/C(=N/OCc4ccccc4)[C@H]3CC[C@@H]2C1=O	nt	i	nt	nt	nt	nt
CC1(C)S[C@@H]2[C@H](NC(=O)COc3ccccc3)C(=O)N2[C@H]1C(=O)O	i	i	nt	nt	i	nt
O=C(O)C1CSC(c2ccc(O)c([N+](=O)[O-])c2)N1 (configuration not stated)	44.7µM	i	i	i	i	i
CCOC(=O)c1c(C)[nH]c(C)c1S(=O)(=O)N1CCCC(C(=O)NCc2ccc(N(C)C)cc2)C1 (configuration not stated)	?	nt	nt	nt	i	nt
COC(=O)[C@@]1(Cc2ccc(OC)cc2)[C@H]2c3cc(C(=O)N(C)C)n(CCSCCO)c3C[C@H]2CN1C(=O)c1ccccc1	56µM	i	i	i	i	i
Cc1ccc(N2CCN(C(=O)c3cccs3)CC2)cc1C	i[0.501 µM]	50µM	i	i	i	i
Cc1ccc(-c2cc(C(=O)Nc3cccc(S(=O)(=O)N(C)C)c3)c3ccccc3n2)o1	8.91µM	50.1µM	i	i	i	i
COC(=O)c1ccc[n+](CC(=O)Nc2ccc(OC(F)F)cc2)c1	45µM	i	i	i	i	i
O=C(O)CN(CC(=O)O)c1ccccc1OCCOc1ccccc1N(CC(=O)O)CC(=O)O	nt	i	nt	nt	i	nt
COc1ccccc1N1CCN(c2cc(C)nc3nc(-c4ccc(Cl)cc4)nn23)CC1	i	nt	nt	nt	i	nt
Cc1cccc(CN2CCCC(C(=O)N3CCc4ccccc4C3)C2)c1 (configuration not stated)	13µM	i	i	i	i	i
Cc1csc2nc(COC(=O)c3cccc(NC(=O)COc4ccccc4Cl)c3)cc(=O)n12	i[12.7 µM]	nt	nt	nt	i	nt
Brc1ccc(C2Nc3cccc4cccc(c34)N2)s1	25.1µM	i	i	?	i	i
CSc1nn(Cc2ccc(C)cc2)c(N)c1S(=O)(=O)c1ccccc1	i	nt	nt	nt	i	nt
Clc1ccc(-c2ccc(-c3nn4c(-c5ccco5)nnc4s3)o2)cc1	nt	nt	i	?	i	nt
Cc1cccn2c(=O)c3cc(C(=O)NC4CCCCC4)c(=N)n(Cc4ccccc4)c3nc12	10µM	28µM	i	i	i	i
COc1ccc(-c2nc(=S)[nH][nH]2)cc1	1.8µM	?	i	?	79µM	i
Cc1cccc(-n2ccc(=O)c(C(=O)Nc3ccc(S(=O)(=O)Nc4nccs4)cc3)n2)c1	i	i	i	i	i	i
O=C(C1CCCN(C2CC(=O)N(c3ccc(F)cc3)C2=O)C1)N1CCCC1 (configuration not stated)	44.7µM	i	i	i	i	i
CC(C(=O)C12CC3CC(CC(C3)C1)C2)N1CCOCC1 (configuration not stated)	nt	i	i	21µM	?	i
Cc1cc(-c2ccccc2)nc(N(C)NC(=O)c2cccc(C(F)(F)F)c2)c1S(C)(=O)=O	i	i	i	30µM	i	i
Cc1sc2nc(-c3ccc(Br)cc3)oc(=O)c2c1C	i	i	-37.9	i	?	i
Cc1ccc(N2C(N)=C(C#N)C(c3cc(CN4CCOCC4)cs3)C3=C2CC(C)(C)CC3=O)cc1 (configuration not stated)	50.1µM	i	i	i	i	i
CCCCNc1nc(C)nc2c1nc(-c1ccccc1)n2CCCN(C)C	nt	i	nt	nt	nt	nt
COc1cc(/C=C2\SC(=S)N(CC(=O)O)C2=O)ccc1OC(=O)c1ccco1	?	i	i	i	i	i
SMILES	G9a inh	Sfp PPTase inh	CCT chaperon mod	PLK1 PBD block	VDR inh	MmCpn inh
[O-]c1c[n+](-c2ccccc2)no1	5.01µM	i	i	i	i	i
COc1cc2[nH]c(=S)nc(NCCc3ccc(S(N)(=O)=O)cc3)c2cc1OC	13µM	i	i	i	i	i
CCC(C)NC(=O)c1cc2cc(S(=O)(=O)N3CCCCC3)ccc2n1C (configuration not stated)	i	nt	nt	nt	i	nt
COc1ccc(-c2nc3c(Br)c(N)c(Br)cc3o2)cc1	?	22µM	i	i	i	i
O=C(Nc1cc2c3c(c1)C1CCCC1CN3CC1CCCC21)c1ccccc1 (configuration not stated)	8.9µM	i	i	i	i	i
Cc1c(C(=O)N2CCC(C(=O)Nc3ccc(F)cc3)CC2)sc2nc[nH]c(=O)c12	i	nt	nt	nt	i	nt
